Experimental data published in the supplement of paper PMC11417369.
± gives the standard deviation of the averaged measurements. Whole data set: some 25,000 sequences, median “ln(normalized median fluorescence intensity)” near 8.9, cut for the highest 2% near 10. For the sample, the highest values were picked, then their nearest neighbours and some sequences at random.

System: PfAP2-LT AP2 domain (GST-tagged)
Assay: gcPBM binding intensity (ln(normalized median fluorescence intensity)); higher = stronger DNA binding
Summary of the method: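 Plasmodium falciparum DNA-binding domains carrying a GST tag were expressed in E. coli and applied for 1 h, at about 25 μg on average, to an Agilent 4 × 180k array. The array held primer-extended double-stranded 36-bp intergenic genomic probes together with negative controls, and binding took place in 1× PBS with 1% milk, 0.2 mg/ml BSA, 0.5% salmon testes DNA and 0.03% Triton X-100. An Alexa488 anti-GST antibody detected bound protein, and the array was scanned at 488 nm. Binding intensity is taken as the highest Masliner-normalised natural-log median intensity across replicate spots of either probe orientation.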

Row | Sequence | gcPBM binding intensity (ln)
1 | GTTAATTATTAAATTTGTACTCATATATATTATATA [XGTACX_site6862] | 8.71 ± 0.53
2 | TATCAAAAAAAAAGTAGTACGATAATAGTTTCCCAA [XGTACX_site1812] | 8.73 ± 0.4
3 | ACTATTAAAATGAATACACACAAATATAAAAATATA [CACACA_site4145] | 8.96 ± 0.5
4 | TGCAACAAAATAAACACACACACACTAACACAAAAA [CACACA_site7567] | 9.98 ± 0.33
5 | CAAGGACAATTTACAAACATAATATATGTATATATA [TGCATGCA_negctrl_site5] | 8.66 ± 0.55
6 | AAAAAAAAAAAAAACACACACAACACCCATACCTTA [CACACA_site3621] | 9.79 ± 0.057
7 | AAAAATTTGGCATACACACACACACGCACACGCACA [CACACA_site6422] | 10.2 ± 0.21
8 | AGAATAAAAAGGAACACACACACACCCATATATATA [CACACA_site3590] | 10.1 ± 0.5
9 | CATATACATACACATACACACATACACCCATACACA [CACACA_site8514] | 9.68 ± 0.29
10 | TATAAAATTACATTTTGTCATTTATTTTTTCCCACT [TGCATGCA_negctrl_site110] | 8.54 ± 0.63
11 | TTCTATTCACATTTTACACACGTCCATCGCATTTTA [CACACA_site3453] | 9.44 ± 0.46
12 | TATAAATATACACCCACACACATATATATATATATA [CACACA_site3745] | 9.94 ± 0.16
13 | TATATAAATAGACACACACACATATAAATATAAATA [CACACA_site6503] | 9.69 ± 0.32
14 | TAAATACAGACATATACACACATATATATATATATA [CACACA_site4382] | 9.925 ± 0.0071
15 | ATATATATATATATATATATATATATATTTATATAT [GTGCAC_negctrl_site180] | 9.39 ± 0.042
16 | CATATTATTTATATTTGTACACAGCGATATGAAATA [XGTACX_site7717] | 8.68 ± 0.35
17 | GTAAGAAACAGACACACACACATATAAATATAAATA [CACACA_site6515] | 9.86 ± 0.49
18 | CAAACCCACGGACACACACACACAAAAATGATTAAA [CACACA_site5365] | 9.71 ± 0.38
19 | ACTAAAAGGCTTAAATGTACATATTATATATATATA [XGTACX_site5897] | 8.89 ± 0.42
20 | CCCACAGACGGACACACACACATATATATATATATA [CACACA_site4351] | 10.4 ± 0.22
21 | ATATAATGTGTAGGCCGTATTTACGTTTGGCAATCA [CACACA_negctrl_site1130] | 8.99 ± 0.56
22 | ATATATATATATATATGTACATATAATTTTTTTTTT [XGTACX_site6948] | 9.56 ± 0.16
23 | ATATATAATATATATGCATGTGACATTAATAATATA [TGCATGCA_site880] | 8.81 ± 0.4

Row | Sequence | gcPBM binding intensity (ln)
24 | ATATAAATAACGTGTACACACATATGTATTTATATA [CACACA_site6520] | 9.12 ± 0.31
25 | ATATATTACAATATATGTACTTAATTTGCTTAAATA [XGTACX_site7912] | 8.6 ± 0.52
26 | CTTTATATATATTGCGTGCACATTTTTTTTTTTTTT | 8.99 ± 0.53
27 | TATGTAACCTGTTTTACACACCCCCACCCCCCTCTT [CACACA_site319] | 10.09 ± 0.05
28 | ATAATTAACAAATACACACACACACGCCCACAAAAA [CACACA_site6389] | 10 ± 0.11
29 | AAAAAAAACACGCGCACACACACACCCACCCACCGA [CACACA_site2206] | 10.32 ± 0.078
30 | TAAAAGGAGACATATACACACATATATATATATATA [CACACA_site5539] | 10 ± 0.23
31 | CCCGAACAAACAAATAAACACACAAAAAAAAATATA [CACACA_site8540] | 9.15 ± 0.47
32 | AAAAAAAACACGCGCACACACACACCCACAGACACA [CACACA_site5253] | 10.2 ± 0.14
33 | TACATATATATAAATACACACACACCCACCTTATAA [CACACA_site9346] | 9.88 ± 0.15
34 | AACACACACATATATATATATATATATATATATATA [GTGCAC_negctrl_site573] | 10.5 ± 0.13
35 | ACATGAAGATATTTTTGTCCGTACAAATTCATATGA [XGTACX_site1837] | 8.66 ± 0.23
36 | ACTTTTTTTTTGTGTGTGCACTCGATTATATACATA [GTGCAC_site9846] | 9.57 ± 0.46
37 | ATGGTTTTTATTTTATGTACTTACTAAAATGAATAA [XGTACX_site4317] | 8.52 ± 0.37
38 | ATGTAGATAAAACGTGTGCACATGTTTTTTGTTATT | 10.3 ± 0.2
39 | TGCCTTATTAAAAGAATTACACATATTTAATCGAAA [GTGCAC_negctrl_site153] | 8.31 ± 0.39
40 | TATCTGTATTTGTATACACACAAATGTATTTATTTA [CACACA_site4830] | 8.94 ± 0.44
41 | AAAAAAAAAATATATATATATATATATATATATATA [GTGCAC_negctrl_site467] | 10.1 ± 0.2
42 | ATTCTTTACTCATAAAATTATATTATATAAACTTTT [XGTACX_negctrl_site554] | 8.45 ± 0.52
43 | TCAAAGCACAGATACACACACATATATATATATATA [CACACA_site287] | 10.18 ± 0.014
44 | TATATATATATATATATATATATATATGTGTATGTA [TGCATGCA_negctrl_site255] | 10.2 ± 0.26
45 | ATGAAAAAAAAAAAAAAAAAAAAAAAAAAAAAAATA [CACACA_negctrl_site1083] | 8.37 ± 0.55
46 | CAAATACACGGACACACACACACAAAAAAAAAAAAA [CACACA_site6385] | 10 ± 0.71

Row | Sequence | gcPBM binding intensity (ln)
47 | TATGAAAAAAAAAAAAAAAAAAAAAAAAAAAAAAAA [XGTACX_negctrl_site587] | 8.02 ± 0.15
48 | AAAAAAAAAAAACACACACACACACCGACAAAATAT [CACACA_site8411] | 10.4 ± 0.25
49 | ATATGTTCTACAAAAAAGATGTCGATTTATTTTCTT [CACACA_negctrl_site1179] | 8.56 ± 0.49
50 | ATATTATTTTATTTTTGTACAGATATCTTTAAAAAA [XGTACX_site3734] | 8.42 ± 0.37
51 | AAAAAAAAAAAAAACACACACACACCCAAATATATA [CACACA_site1169] | 10.2 ± 0.44
52 | TAGATACATAAACACACACACACATACATATATACA [CACACA_site9139] | 10.2 ± 0.23
53 | TTGGCATACAGACACACACACACACCCCCACATATA [CACACA_site590] | 10.09 ± 0.085
54 | AAGGATCACGCACAAACACACATATTTATATTTATA [CACACA_site6405] | 9.14 ± 0.45
55 | ATGAAAAAAAATAAAAAATATATATATATATATATA [CACACA_negctrl_site236] | 9.4 ± 0.4
56 | GTTTAGATAAAAGGGCGTACATCTATTTTTGACTAA [XGTACX_site7170] | 8.62 ± 0.36
57 | AATAAATATATAAATACACACAAACATACAGATATA [CACACA_site6088] | 9.37 ± 0.35
58 | AACACAAGAACAGAACGTACACACACATATATATAT [XGTACX_site7347] | 9.84 ± 0.13
59 | ACATAATAAAAAAAACGTACAAATAGGTTTTTCATA [XGTACX_site6645] | 8.85 ± 0.57
60 | AAAAAAATTAAACATGAAGAATAAGGAACAAAAAAA [CACACA_negctrl_site1607] | 8.78 ± 0.55
61 | GATACCTATAGACACACACACATACCTATATACATA [CACACA_site7586] | 9.66 ± 0.47
62 | GTTTTTTTTTTTTTGGTGCGTCATTTTCAAAAGAAG [GTGCAC_site9745] | 8.57 ± 0.41
63 | TCTCATAGTAAACACACACACACACCCACATATATA [CACACA_site5034] | 9.97 ± 0.071
64 | AATAAATTGAAACACACACACACATATATATATATA [CACACA_site848] | 10.17 ± 0.042
65 | ATTATGTGCCAATACACACACACATATATATATATA [CACACA_site468] | 10.38 ± 0.078
66 | TAGAAACCATAAAAATGTACTTAAAAATAGACAATT [XGTACX_site5007] | 8.78 ± 0.5
67 | CCCACAAAGGAATATACACACATATATATATATATA [CACACA_site4091] | 9.95 ± 0.18
68 | GGCAAATTTATTATACCCACATACATACATACATAC [XGTACX_negctrl_site186] | 9.01 ± 0.32
69 | TATATACACGCACATACACACAAATAAAAAAACACC [CACACA_site7578] | 9.67 ± 0.31

Row | Sequence | gcPBM binding intensity (ln)
70 | ATATATATATATATATGTACTCATATTTTATTATTT [XGTACX_site898] | 9.665 ± 0.078
71 | CTAAATATATAAAAAAGTACAAAATAAATAATAATT [XGTACX_site2442] | 8.79 ± 0.46
72 | AAAAAAGTAAAAAGTGCATGTAAAATATAAGTATCT [TGCATGCA_site55] | 9.18 ± 0.61
73 | AGGACACATATATGCAAAAAAAAAAAAAAAAAAAAA [TGCATGCA_negctrl_site427] | 8.41 ± 0.59
74 | AAGTAATCATCATAAAGTACTAAATTATATTGTCAA [XGTACX_site5841] | 8.67 ± 0.37
75 | ATATGGAATAATACGCGTACACACATATATATATTA [XGTACX_site307] | 9.34 ± 0.3
76 | CACCCCCACAGACACACACACACACCCACATATATA [CACACA_site365] | 10.54 ± 0.035
77 | TTATGATCATTTATATGTACACATAATTTTTGTGCT [XGTACX_site5568] | 9.03 ± 0.44
78 | GTATATATGTATGTATGTACGTATATAGTTATGTAT [XGTACX_site6769] | 8.98 ± 0.3
79 | TACAGAATTGTATATAGTACATAAAACAATATATAT [XGTACX_site7275] | 8.88 ± 0.4
80 | TTTGTTTTTAATTTCGCACACACCTTGTGGAAAAAA [CACACA_site577] | 8.98 ± 0.3
81 | TATAACACACAATGATGTACATTACATTATTTTTTA [XGTACX_site2076] | 8.79 ± 0.45
82 | TTAATACCCGGACACACACACACAAAATAAAATACA [CACACA_site4296] | 9.85 ± 0.27
83 | TAAAAAAAAAAAAATACACACACACCGATATATATA [CACACA_site8498] | 9.76 ± 0.19
84 | GATGGATTTATTTAAAGTACATATTTAAAAAACTGT [XGTACX_site7567] | 8.51 ± 0.49
85 | CTGAAGGAAAAAGAAAGTACTTTTTTTTTTTTGAAG [XGTACX_site5973] | 8.22 ± 0.68
86 | TATTTATAAACATACGCACACATTAAAATATATATA [CACACA_site6051] | 9.02 ± 0.4
87 | TAATTATGTACTATTATACACACGTTTAATTGTAAA [CACACA_site206] | 8.74 ± 0.42
88 | TATGCTACATTATATGTACACACATATACATATATA [CACACA_site8199] | 9.11 ± 0.42
89 | TAAAATAAAACAAACACACACACACGGACACAAAAA [CACACA_site7754] | 10.4 ± 0.34
90 | CATATAAATAAATACACACACACACGCCTTATAATT [CACACA_site7830] | 10.19 ± 0.078
